The source of these data is PubChem BioAssay AID720706 (Broad Institute, 2013).

In all, about 350,000 compounds went through this assay and about 5,500 (1.6%) were called active.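 The calls were made as follows: active = significant combined selectivity score with lowered wild-type GFP, culture density cut under 30%, mutant RFP and density less affected; inactive = any of these conditions unmet.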 For the sample, actives were picked, then their nearest neighbours and some compounds at random.

The experiment in a line: reduced GFP signal of wild-type E. coli, primary screen, bacterial rRNA inhibitor project, GFP/RFP fluorescence, OD600, single point (AID 720706). The note with it: E. coli WT GFP vs humanized-ribosome RFP mutants, 24 h; GFP signal change (wild-type ribosome): stronger effect = lower value, DMSO median 0, no signal -100; OD600 change: measured here: OD600 growth, DMSO median 0, no signal -100; RFP signal change: measured here: RFP humanized mutant strains, DMSO median 0, no signal -100, concentration not given here.
For the compound `COc1ccc(NC(=O)c2cc3nc(-c4ccccc4)cc(C)n3n2)cc1OC`, the GFP signal change (wild-type ribosome) was -22% (inactive), the OD600 change was determined as -22.4% and the RFP signal change was determined as -6.99%.

On to `c1ccc(COc2nsnc2N2CCOCC2)cc1`, for which the GFP signal change (wild-type ribosome) was 0.165% (inactive), the OD600 change was -14.3% and the RFP signal change was -6.39%.

On to `N#CC1=C(N)Oc2n[nH]c(CSc3ccccc3)c2C12C(=O)Nc1ccccc12` (stereo not drawn), for which the GFP signal change (wild-type ribosome) is -4.64% (inactive), the OD600 change stood at -0.706% and the RFP signal change is 2.2%.

Turning to `O=S1(=O)c2ccc(Br)cc2-n2nncc2CN1Cc1cccc(Cl)c1`, the GFP signal change (wild-type ribosome) is -5.88% (inactive), the OD600 change is -16.9% and the RFP signal change is -5.12%.

As for `C[C@H](CO)N1C[C@H](C)[C@H](CN(C)Cc2ccc(C(=O)Nc3ccccc3N)cc2)Oc2ccc(NS(C)(=O)=O)cc2C1=O`, the GFP signal change (wild-type ribosome) is 5.88% (inactive), the OD600 change was 6.32% and the RFP signal change was 0.92%.

For `Cc1ccc(OCCCn2c(=O)oc3ccccc32)cc1`, the GFP signal change (wild-type ribosome) is -33.5% (active), the OD600 change was -20.9% and the RFP signal change is -1.83%.

Regarding `O=C(C1CCCC1)N1CC(=O)N2[C@@H](CO)[C@H](c3ccc(C#CC4CCCC4)cc3)[C@@H]2C1`, the GFP signal change (wild-type ribosome) was -40.8% (inactive), the OD600 change is -65.7% and the RFP signal change stood at 1.78%.

As to `CC(/C=N/NC(=O)c1cc(-c2ccc3ccccc3c2)n[nH]1)=C\c1ccco1`, the GFP signal change (wild-type ribosome) was -18.4% (active), the OD600 change is -4.31% and the RFP signal change was found to be 6.39%.

For `Nc1ccn([C@@H]2O[C@H](C(=O)N[C@H]3CCCCNC3=O)[C@@H](O)[C@H]2O)c(=O)n1`, the GFP signal change (wild-type ribosome) was 23% (inactive), the OD600 change was 2.48% and the RFP signal change is 2.71%.

On to `O=C(N/N=C/c1ccco1)c1ccc(NC(=O)C2CC2)cc1`, for which the GFP signal change (wild-type ribosome) was 33.5% (inactive), the OD600 change is 14.7% and the RFP signal change was 3.89%.

Consider `CC1CCCN(c2ccc(C(=O)NCCc3ccccc3)cn2)C1` (stereo not drawn), for which the GFP signal change (wild-type ribosome) is -19.9% (active), the OD600 change was -8.59% and the RFP signal change turned out to be 0.765%.

Regarding `COc1ccc(-c2ccc([C@@H]3[C@@H](CO)N4C(=O)CN(Cc5ccccc5)C[C@@H]34)cc2)cc1`, the GFP signal change (wild-type ribosome) was 0.0065% (inactive), the OD600 change worked out at -2.91% and the RFP signal change was 0.737%.

Take `COC(=O)[C@@]1(C)[C@H]2C(=O)N(Cc3ccccc3)C(=O)[C@H]2[C@H]2CN=C(SCC3CC3)N21`: the GFP signal change (wild-type ribosome) is -47.6% (inactive), the OD600 change is -80% and the RFP signal change was -15.4%.

Turning to `O=C(NNC(=O)C1C2CCC(C2)C1C(=O)O)c1ccc(Cl)cc1` (stereo not drawn), the GFP signal change (wild-type ribosome) was 1.61% (inactive), the OD600 change is 3.63% and the RFP signal change is -0.52%.

Take `C[C@@H]1CN([C@H](C)CO)C(=O)c2cc(-c3cccc(F)c3)cnc2O[C@@H]1CN(C)C`: the GFP signal change (wild-type ribosome) is 2.27% (inactive), the OD600 change is 6.45% and the RFP signal change is -2.92%.

As to `O=S(=O)(NCCc1csc(-c2ccccc2)n1)c1cccnc1`, the GFP signal change (wild-type ribosome) was -11.8% (inactive), the OD600 change stood at -3.96% and the RFP signal change is 1.22%.

`C[C@H]1CN([C@@H](C)CO)C(=O)c2cc(-c3ccncc3)cnc2O[C@@H]1CN(C)C(=O)C1CCCCC1`: the GFP signal change (wild-type ribosome) was 0.821% (inactive), the OD600 change is 4.66% and the RFP signal change is -3.44%.

With `CCNC(=O)c1cccc(NC(=O)C2CC(=O)N(CCc3ccccc3)C2)c1` (stereo not drawn), the GFP signal change (wild-type ribosome) is 8.73% (inactive), the OD600 change worked out at 3.98% and the RFP signal change was 1.88%.

For `Cc1ccccc1-c1ccc([C@H]2[C@H](CO)N3C(=O)CN(C(=O)c4cccnc4)C[C@@H]23)cc1`, the GFP signal change (wild-type ribosome) was -0.83% (inactive), the OD600 change is -6.48% and the RFP signal change is 5.21%.

For `O=C(NCc1ccccc1)c1cccc(NC(=O)C2CCCCC2)c1`, the GFP signal change (wild-type ribosome) is -29.5% (active), the OD600 change is -22.2% and the RFP signal change is -7.71%.

On to `O=C(C1CC1)N1CCCCN2[C@H](CO)[C@H](c3ccc(-c4cccc(F)c4)cc3)[C@H]2C1`, for which the GFP signal change (wild-type ribosome) is -6.45% (inactive), the OD600 change is -8.76% and the RFP signal change worked out at 3.12%.

In the case of `Cc1ccccc1-c1cc(C(=O)NCC2CC2)n(CC2CC(c3cccnc3)=NO2)n1` (stereo not drawn), the GFP signal change (wild-type ribosome) is -8.08% (inactive), the OD600 change was -3.34% and the RFP signal change is -12%.

Consider `Cc1c(CCC(=O)O)c(=O)oc2cc3occ(-c4ccccc4)c3cc12`, for which the GFP signal change (wild-type ribosome) was -41.8% (active), the OD600 change was -27.4% and the RFP signal change came out at -8.24%.

Regarding `O=C(/C=C/c1ccc(Cl)c([N+](=O)[O-])c1)c1ccc(O)cc1`, the GFP signal change (wild-type ribosome) is -26.1% (active), the OD600 change is -2.69% and the RFP signal change is 9.14%.

`CC(NC(=O)c1ccco1)c1ccc2c(c1)OCO2` (stereo not drawn): the GFP signal change (wild-type ribosome) was -0.41% (inactive), the OD600 change stood at 4.91% and the RFP signal change was -2.06%.

On to `Cc1ccc(S(=O)(=O)N(C)CC(=O)OCC(=O)N2CC(=O)Nc3ccccc32)cc1`, for which the GFP signal change (wild-type ribosome) was 2.71% (inactive), the OD600 change was -0.97% and the RFP signal change was 0.17%.

Regarding `CCCN(C)C[C@@H]1Oc2ncc(-c3ccccc3F)cc2C(=O)N([C@@H](C)CO)C[C@@H]1C`, the GFP signal change (wild-type ribosome) is 9.44% (inactive), the OD600 change is 19.7% and the RFP signal change was -1.32%.

As for `C[C@@H]1CCCCO[C@@H](CN(C)C(=O)c2ccccc2)[C@H](C)CN([C@@H](C)CO)C(=O)c2cc(NS(=O)(=O)c3cn(C)cn3)ccc2O1`, the GFP signal change (wild-type ribosome) is 4.03% (inactive), the OD600 change was 4.12% and the RFP signal change is -1.99%.

Take `COc1ccc(S(=O)(=O)Nc2ccc3c(c2)CC(=O)N([C@@H](C)CO)C[C@@H](C)[C@@H](CN(C)Cc2ccc(C(=O)Nc4ccccc4N)cc2)O3)cc1`: the GFP signal change (wild-type ribosome) is -5.01% (inactive), the OD600 change was -12% and the RFP signal change is 2.02%.

For `COc1cccc(CNC(=O)C2CCCN(c3ncnc4c3nc3n4CCCCC3)C2)c1` (stereo not drawn), the GFP signal change (wild-type ribosome) is -0.749% (inactive), the OD600 change worked out at 3.87% and the RFP signal change is -0.866%.

`N#C[C@@H]1[C@H](c2ccc(-c3cccnc3)cc2)[C@H](CO)N1C(=O)C1CC1`: the GFP signal change (wild-type ribosome) is 1.69% (inactive), the OD600 change is -1.23% and the RFP signal change turned out to be 1.92%.
